Values joined by “and” are separate entries in the source; they are usually repeats but may differ in a detail not shown here. Identical values can stand only once. Some structures have more than one record in an assay (separate samples or runs), and their calls can disagree. Active and inactive are the calls of the source. Rule for the calls: active = hit-call score of the fitted dose curve at least 0.9, where 1 is the maximum; inactive = score below 0.9.
assay: BSK_4H_Eotaxin3: BioMAP Diversity Plus: 4H Assay for Eotaxin 3 Biomarker Activity (AID 2283000); conditions: primary human endothelial cells (HUVEC); actives raise or lower the signal
Description: BSK_4H is a cell-based, multiplexed-readout assay that uses umbilical vein endothelium, a human vascular primary cell, with measurements taken at 24 hours after chemical dosing in a 96-well plate.BSK_4H_Eotaxin3 is an assay component measured in the BSK_4H assay. It measures Eotaxin-3 antibody related to regulation of gene expression using ELISA technology.Data from the assay component BSK_4H_Eotaxin3 was analyzed into 1 assay endpoint. This assay endpoint, BSK_4H_Eotaxin3, was analyzed with bidirectional fitting relative to DMSO as the negative control and baseline of activity. Using a type of binding reporter, gain or loss-of-signal activity can be used to understand changes in the signaling as they relate to the gene CCL26. Furthermore, this assay endpoint can be referred to as a primary readout, because this assay has produced multiple assay endpoints where this one serves a signaling function. To generalize the intended target to other relatable targets, this assay endpoint is annotated to the cytokine intended target family, where the subfamily is chemotactic factor.
The levels of cell surface (or secreted, indicated by the prefix "s") biomarker endpoints were measured by ELISA. Overt cytotoxicity to cells in confluent adherent cultures (all systems other than the BT system) was assessed by measuring total protein levels using sulforhodamine B (SRB) staining in parallel cultures at the time of biomarker measurements, indicated as SRB endpoints. For proliferation assays for adherent cell types, individual cell types are cultured at sub-confluence and relative cell numbers quantified by SRB staining at time points optimized for each system (48 h: 3C and CASM3C systems; 72 h: BT and HDF3CGF systems; 96 h: SAg system). SRB was performed by staining cells with 0.1% SRB after fixation with 10% TCA and reading wells at 560 nm.Viability and proliferation of PBMC (T cells) was quantified by Alamar Blue reduction for the SAg and BT systems. For PBMC viability (referred to as PBMC Cytotoxicity within the assay endpoint names), cells were plated (75,000/well in a 96-well plate) and then chemical samples added for 1 h before addition of activators, SEB and TSST-1 (20 ng/mL final concentration each). Cells were incubated for 90 h. Then, Alamar Blue (20 uL/well) (Invitrogen, Cat DAL1100) was added for 6 h, and the plates were read with a fluorescence microplate reader at 546/580 nm (excitation/emission). For PBMC proliferation, cells were plated and activated as above but incubated for only 16 h prior to addition of Alamar Blue. Plates were read after 6 h.

| SMILES | outcome | AC50 |
| --- | --- | --- |
| CC(C)COC(=O)c1ccccc1C(=O)OCC(C)C | inactive |  |
| CCN(CC)CCO | inactive |  |
| c1ccc(N=Nc2ccccc2)cc1 | inactive |  |
| CC(C)N(Cc1ccccc1)C(=O)C(C)(C)C | inactive |  |
| COP(=S)(OC)SCN1C(=O)c2ccccc2C1=O | inactive |  |
| Cc1cc(N=Nc2ccccc2C)ccc1N |  | 14.2 µM (active) |
| ClC1=C(Cl)[C@]2(Cl)[C@H]3[C@H]([C@@H]4C=C[C@H]3C4)[C@@]1(Cl)C2(Cl)Cl |  | 34.1 µM (active) |
| CCC(C)c1ccc(O)cc1 (stereo not given) | inactive |  |
| COC(=O)c1ccccc1N | inactive |  |
| N#CC(Br)Br | inactive |  |
| [As]#[In] | inactive |  |
| CCC12COCN1COC2 | inactive |  |
| Nc1ccc(Cc2ccc(N)cc2)cc1 | inactive |  |
| ClC1=C(Cl)C2(Cl)C3C(Cl)C=CC3C1(Cl)C2(Cl)Cl (stereo not given) |  | 29.9 µM (active) |
| CCCCOC(=O)c1ccccc1C(=O)OCc1ccccc1 | inactive |  |
| O=C(O)C1C2CCC(O2)C1C(=O)O (stereo not given) | inactive |  |
| CCOc1cccc(C2(N3CCN(c4ccccc4)CC3)CCC(C)CC2)c1 (stereo not given) | inactive |  |
| Cc1ccc(N=C=O)cc1N=C=O | inactive |  |
| O=C(N[C@H](c1ccccc1)[C@@H]1CN2CCC1CC2)c1c(Cl)ccc(C(F)(F)F)c1Cl | inactive |  |
| CC(C)(C)OOC(=O)c1ccccc1 | inactive |  |

| SMILES | outcome | AC50 |
| --- | --- | --- |
| CN(C)[C@@H]1C(=O)C(C(N)=O)=C(O)[C@@]2(O)C(=O)C3=C(O)c4c(O)cccc4[C@@](C)(O)[C@H]3C[C@@H]12 | inactive |  |
| CC(C)(C)OOC(C)(C)CCC(C)(C)OOC(C)(C)C | inactive |  |
| OCCCBr | inactive |  |
| Cc1cccc(N)c1N | inactive |  |
| C1=Cc2cccc3cccc1c23 | inactive |  |
| [Cl-].[Cl-].[Hg+2] |  | 30.9 µM (active) |
| Clc1ccc(Cl)c(Cl)c1 | inactive |  |
| O=[N+]([O-])c1ccc(Oc2ccc(Cl)cc2Cl)cc1 |  | 33.6 µM (active) |
| Nc1ccc(Oc2ccc(N)cc2)cc1 | inactive |  |
| CCNS(=O)(=O)C(F)(F)C(F)(F)C(F)(F)C(F)(F)C(F)(F)C(F)(F)C(F)(F)C(F)(F)F | inactive | 22.4 µM (active) and 17 µM (active) |
| O=C1CCCO1 | inactive |  |
| Clc1ccc(C(c2ccc(Cl)cc2)C(Cl)(Cl)Cl)cc1 |  | 30.1 µM (active) |
| Cn1cc(-c2ccccc2)c(=O)c(-c2cccc(C(F)(F)F)c2)c1 | inactive |  |
| CC(C)(C)C(O)(CCc1ccc(Cl)cc1)Cn1cncn1 (stereo not given) | inactive |  |
| CC(O)CCO (stereo not given) | inactive |  |
| CC(C)(OOC(C)(C)c1ccccc1)c1ccccc1 |  | 29.9 µM (active) |
| Brc1ccc(Oc2ccccc2)cc1 | inactive |  |
| CCOC(=O)[C@]1(c2ccccc2)Oc2ccccc2[C@@H]1N |  | 29.6 µM (active) |
| COC(=O)Nc1nc2ccccc2[nH]1 |  | 20 µM (active) |

— PubChem BioAssay (EPA / NIEHS)
